KCNQ2 block: blocks the rat KCNQ2 potassium channel; CHO-K1 KCNQ2, FluxOR thallium flux, 20 min; hits give low values; 310,000 compounds, 1.1% hits; AID 2156; B-score at 10 µM;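 active = fluorescence ratio B-score at most minus 3 library SDs, with starting brightness B-score within 2 library SDs, cut at about -5.5 in these data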
Target sequence (O88943 whole entry, looked up): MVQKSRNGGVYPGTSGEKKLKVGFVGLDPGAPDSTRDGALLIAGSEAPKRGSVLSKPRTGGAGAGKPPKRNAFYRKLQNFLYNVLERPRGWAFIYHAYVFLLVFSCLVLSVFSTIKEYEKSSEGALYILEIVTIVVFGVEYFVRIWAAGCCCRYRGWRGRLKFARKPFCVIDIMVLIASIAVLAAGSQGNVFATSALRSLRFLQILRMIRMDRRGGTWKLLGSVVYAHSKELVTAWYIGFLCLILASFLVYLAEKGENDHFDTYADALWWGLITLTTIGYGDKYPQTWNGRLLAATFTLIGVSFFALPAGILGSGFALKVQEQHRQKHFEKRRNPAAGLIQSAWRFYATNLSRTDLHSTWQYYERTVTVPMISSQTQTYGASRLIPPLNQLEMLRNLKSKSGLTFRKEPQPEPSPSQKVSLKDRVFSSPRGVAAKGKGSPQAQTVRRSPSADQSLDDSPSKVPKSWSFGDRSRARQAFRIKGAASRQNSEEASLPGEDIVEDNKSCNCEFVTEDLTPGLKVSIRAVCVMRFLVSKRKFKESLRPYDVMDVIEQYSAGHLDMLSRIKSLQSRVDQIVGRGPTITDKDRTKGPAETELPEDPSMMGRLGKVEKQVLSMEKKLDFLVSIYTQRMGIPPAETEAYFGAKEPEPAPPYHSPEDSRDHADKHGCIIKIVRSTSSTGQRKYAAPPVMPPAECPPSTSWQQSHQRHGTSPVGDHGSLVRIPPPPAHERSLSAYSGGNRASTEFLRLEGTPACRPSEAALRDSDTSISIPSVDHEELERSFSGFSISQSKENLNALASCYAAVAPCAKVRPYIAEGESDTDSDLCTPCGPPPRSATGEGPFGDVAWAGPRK
KCNQ2 pot: enhances the rat KCNQ2 potassium channel; O88943; CHO-K1 KCNQ2, FluxOR thallium flux fluorescence; hits give high values; B-score at 10 µM; 310,000 compounds, 0.54% hits;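 active = fluorescence ratio B-score at least 3 SD of library B-scores, with initial fluorescence B-score within 3 of them, cut at about 5.3 in these data; same plate scores as AID 2156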;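 note: B-score of peak minus minimum over baseline fluorescence ratio after K+ and Tl+ stimulus; positive B-score means potentiation of KCNQ2 with more thallium influx and brighter signal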
Starred values were filed as active, the others as inactive; i = inactive; . = no result given. Only some compounds are listed: those with a hit (about 1.6% of all), similar ones and a draw of the others.

SMILES	KCNQ2 block	KCNQ2 pot
Cc1cccc(NC(=O)/C(C#N)=C\c2cccnc2)c1	-6.5*	-6.5
O=C(COC(=O)C1CC(=O)N(Cc2ccccc2)C1)c1ccc(F)cc1 (stereo not given)	i	0.59
COc1ccccc1NC(=O)CN1CCN(c2ccccc2F)CC1	-5.8*	-5.8
CC(C)(C)n1nnnc1C(c1cccs1)N(Cc1cccnc1)Cc1ccccc1Cl (stereo not given)	-6.2*	-6.2
Cc1c(CCOC(=O)c2cc([N+](=O)[O-])cc([N+](=O)[O-])c2)sc[n+]1CC(=O)c1ccccc1	i	0.27
Cc1cc(C)cc(-n2nnc(C(=O)NCc3ccccc3Cl)c2N)c1	i	0.56
COc1ccc(-c2ccc(/C=N/NC(=O)Cc3nnc(N)s3)o2)cc1Cl	-7.4*	-7.4
CCOC(=O)C1=C(N)OC2=C(C(=O)CC(C)(C)C2)C1C1CCCCC1 (stereo not given)	-7.5*	-7.5
COc1ccc(OC)c(NC(=O)CCN2C(=O)c3cccc([N+](=O)[O-])c3C2=O)c1	i	.
CSc1ncc(C(=O)Nc2cccc(C)c2C)c(C)n1	i	0.55
Cn1c(O)c(N=Nc2nc(-c3ccccc3)cs2)c2ccccc21	i	22*
C=CCn1c(SCc2c(C)noc2C)nc2sc(C)c(C)c2c1=O	-6.5*	-6.5
COc1ccccc1OCCNC(=O)c1ccc2c(c1)OCCO2	i	6.7*
COc1ccccc1CNC(=O)COC(=O)c1n[nH]c2ccccc12	-5.9*	-5.9
CN1CCN(S(=O)(=O)c2cccc(C(=O)Nc3cc(Cl)ccc3N3CCOCC3)c2)CC1	-7.5*	-7.5
Cc1ccc(C(=O)/C=C/c2cc(C#N)n(C)c2C)cc1	i	1.1
Clc1ccc(Cl)c(OCCCCNCc2ccccc2)c1	i	.
CCc1ccc(CNC(=O)C2CCC(=O)N(CCc3ccc(Cl)cc3)C2)nc1 (stereo not given)	i	.
COC(=O)c1ccc(-n2nnnc2SCc2nn[nH]n2)cc1	i	.
COc1cc(NC(=O)COc2ccc(Cl)cc2)ccc1NC(=O)C(C)C	i	.
O=S(=O)(Nc1ccc(Br)cn1)c1ccc2ccccc2c1	i	0.59
Clc1ccc(OCCOCCN2CCc3ccccc3C2)c(Cl)c1	i	.
O=C(N/N=C/c1cccc([N+](=O)[O-])c1)C1CC1c1ccccc1 (stereo not given)	i	15*
COc1ccc(C(=O)NC2CC(C)(C)Cc3c2cnn3-c2ccccc2C)c(OC)c1OC (stereo not given)	i	.
Oc1c(Br)cc(/C=N/n2c(-c3ccccc3)n[nH]c2=S)c(Br)c1O	i	.
SMILES	KCNQ2 block	KCNQ2 pot
CCC(=O)c1ccc(OCC(O)CNCc2ccc(F)cc2)cc1 (stereo not given)	i	0.66
Cc1cc(C)c(S(=O)(=O)N(C)CC(N)=O)c(C)c1	-5.6*	-5.6
Cc1ccccc1OCCSCc1nc2ccccc2[nH]1	i	.
Cc1ccc(Cl)cc1N1CCN(Cc2cc3c(cc2O)CCC3)CC1	-6*	-6
CCCCC1=CC2=CC(=O)C(C)(OC(=O)c3ccc(Cl)nc3)C(=O)C2=CO1 (stereo not given)	i	.
O=c1[nH]c(O)c(C=Nc2ccc(Cl)cc2Cl)c(=O)[nH]1	i	.
Cn1cnnc1Sc1ccc(C(=O)OCC(=O)NC2CC2)cc1[N+](=O)[O-]	i	1.2
CCOC(=O)C(C)/C(C)=N/NC(N)=S (stereo not given)	i	.
COc1ccc2nc(/N=C/c3c(C)[nH]n(-c4ccc(C)cc4C)c3=O)sc2c1	i	20*
CCC1=NN(C(=O)c2ccc([N+](=O)[O-])cc2)C(O)(c2ccccc2)C1 (stereo not given)	i	2.1
COc1cccc(C(=O)Nn2c(-c3cccs3)nc3ccccc3c2=O)c1OC	-6.4*	-6.4
COc1ccc(N(CC(=O)O)S(=O)(=O)c2ccc(C)cc2)cc1Cl	i	0.65
C=CCSC1=N/C(=C\c2cc(OCC)c(OC(C)=O)c([N+](=O)[O-])c2)C(=O)S1	i	7.1*
CC(C)OP(=O)(OC(C)C)C(NC(=O)c1ccc(Br)cc1)c1ccccc1 (stereo not given)	-8*	-8
Cc1ccc2c(c1)CCCN2C(=O)CSc1ccccc1	i	.
CCC(Oc1ccccc1)C(=O)Nc1ccccc1N1CCCCC1 (stereo not given)	i	.
CCCCCNC(=O)Cn1c(=O)c2c(ncn2CC(C)C)n(Cc2ccccc2)c1=O	i	.
Cc1ccc(C(=O)N[C@@H](C)CN2C3=NC[C@H](C(C)C)N3C[C@H]2Cc2ccc(O)cc2)cc1Br	i	.
COc1ccc(CNC(=O)c2ccc(N3CCC4(CC3)CC(c3ccc(Cl)cc3)=NO4)c(N)c2)cc1	i	0.56
CC1(C)CC(c2nc(-c3ccc(Cl)cc3)cs2)CCS1 (stereo not given)	-6.4*	-6.4
CC(C)(C)N/N=C1\CC(c2ccccc2)Oc2ccccc21 (stereo not given)	-7.2*	-7.2
CCOC(=O)c1c(NC(=O)Cc2cccs2)sc2c1CCCC2	i	.
Cn1cccc1/C=C1\Cc2ccccc2C1=O	i	.
CC(C)CC(=O)NC(NCC1CCCO1)C(Cl)(Cl)Cl (stereo not given)	i	.
CCOc1cc(C)c(C(C)C)cc1S(=O)(=O)n1cnc(C)c1	i	8.7*
SMILES	KCNQ2 block	KCNQ2 pot
CCCCCCN(C(=O)CCl)c1ccccc1	i	.
COc1ccc(S(=O)(=O)N(C(=O)c2ccncc2)c2ccc3oc4c(c3c2)CCCC4)cc1	-5.7*	-5.7
CC1CCN(c2ccc(C(=O)NCc3cccs3)cn2)CC1	i	.
CCOc1ccc(C(=O)NCC(c2ccco2)N2CCc3ccccc3C2)cc1 (stereo not given)	-6.4*	-6.4
COc1ccc2c(c1)C(C)CC(C)(C)N2C(=O)CSc1nc2ccccc2s1 (stereo not given)	-7.5*	-7.5
Cc1ccccc1OCc1nc(C#N)c(N2CCCC2)o1	i	.
Cc1ccc(S(=O)(=O)N(C)C)cc1NC(=O)COC(=O)c1sc2cc(Cl)ccc2c1Cl	i	.
CN(C(=O)c1ccncc1)C1CCCCC1	i	0.58
COc1ccc(CCC(=O)NC2CCC(C)CC2)cc1 (stereo not given)	i	2.1
O=C(CSCc1ccccc1)N1CCN(c2cccc(C(F)(F)F)c2)CC1	-6.5*	-6.5
Cc1ccc(-c2ccc(/C=N/NC(=O)Cc3nnc(N)s3)o2)cc1Cl	i	.
O=C(C1=COCCO1)N1CCN(C(c2ccccc2)c2ccccc2)CC1	i	0.23
CCOc1ccc(N(CC(=O)N2CCc3ccccc32)S(=O)(=O)c2c(C)noc2C)cc1	i	.
CCN(CC)CCCN(C(=O)c1ccco1)c1nc(-c2ccc(C)cc2)cs1	i	.
COc1cc(C2CC(=O)c3c(O)cc(O)cc3O2)ccc1O (stereo not given)	i	.
CCOC(=O)c1cc(CC)sc1NC(=O)Cc1ccccc1	-5.7*	-5.7
COc1cc(C(=O)NCc2nnc(SCC(=O)N3CCc4ccccc43)o2)cc(OC)c1OC	i	0.04
CC(C)c1ccc(NC(=S)NCCc2c[nH]c3ccccc23)cc1	i	.
Cc1ccc(S(=O)(=O)/N=C/c2c(O)ccc3ccccc23)cc1	i	.
